{"source": "PubChem BioAssay AID1259400", "about": "(National Center for Advancing Translational Sciences (NCATS), 2018)", "note": "Among all 350,000 compounds or so, about 2,100 (0.6%) were called active. Another 1% or so got no clear call; they are omitted. The sample holds actives, similar compounds and a random draw of the others, so the mix is not that of the screen. Unmarked numbers belong to inactive results.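 Rule for the calls: active = activity change of -60% or lower, but not beyond a set lower limit; inconclusive = change between -60% and -40%, or beyond the set limit; inactive = change above -40%.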 % is set by controls: 0 for no effect and ±100 for the full control effect."}
{"target": "Relaxin receptor 1 (Homo sapiens) (UniProt Q9HBX9)", "sequence (Q9HBX9 whole entry, looked up)": "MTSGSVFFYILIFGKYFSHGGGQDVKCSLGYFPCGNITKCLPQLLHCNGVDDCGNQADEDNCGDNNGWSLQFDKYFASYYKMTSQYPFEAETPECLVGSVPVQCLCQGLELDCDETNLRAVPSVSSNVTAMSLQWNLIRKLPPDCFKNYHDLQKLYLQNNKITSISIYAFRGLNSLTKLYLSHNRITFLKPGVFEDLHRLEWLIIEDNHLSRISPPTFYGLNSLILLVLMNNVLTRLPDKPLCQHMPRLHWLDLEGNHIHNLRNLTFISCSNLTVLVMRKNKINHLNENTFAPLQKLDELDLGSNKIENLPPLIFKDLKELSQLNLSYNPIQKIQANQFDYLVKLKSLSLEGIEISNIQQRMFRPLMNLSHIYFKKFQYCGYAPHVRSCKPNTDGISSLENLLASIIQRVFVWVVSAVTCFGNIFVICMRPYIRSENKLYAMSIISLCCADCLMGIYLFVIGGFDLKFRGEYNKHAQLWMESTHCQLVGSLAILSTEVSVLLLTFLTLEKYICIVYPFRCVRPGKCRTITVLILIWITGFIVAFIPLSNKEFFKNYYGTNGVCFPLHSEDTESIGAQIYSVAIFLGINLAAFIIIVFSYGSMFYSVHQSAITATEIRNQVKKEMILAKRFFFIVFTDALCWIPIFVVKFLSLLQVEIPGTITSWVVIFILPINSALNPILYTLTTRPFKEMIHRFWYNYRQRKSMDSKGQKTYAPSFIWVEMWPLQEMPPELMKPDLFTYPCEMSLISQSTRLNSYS", "test": "qHTS Assay for Antagonists of the Relaxin Receptor RXFP1", "settings": "HEK293-RXFP1, relaxin-stimulated cAMP HTRF, 30 min; at 57.5 µM; active compounds read low"}
{"smiles": "CCOC(=O)c1ccc(NC(=O)c2c(NCc3cccs3)sc3c2CCCC3)cc1", "activity change, negative = inhibition": "-24.5%"}
{"smiles": "CCN(CC)c1cc(NC2CCCCC2)c2c3c(onc13)-c1ccccc1C2=O", "activity change, negative = inhibition": "-18.9%"}
{"smiles": "Cc1cccc(N2CCN(C3=C(c4ccccc4)C(=O)c4ccccc43)CC2)c1C", "activity change, negative = inhibition": "-0.811%"}
{"smiles": "C=CS(=O)c1sc(Cl)c(N2CCOCC2)c1[N+](=O)[O-]", "note": "(stereo not drawn)", "activity change, negative = inhibition": "-60.3% (active)"}
{"smiles": "C=CCC(C(=O)c1ccccc1)[N+](C)(C)CC=C", "note": "(stereo not drawn)", "activity change, negative = inhibition": "-82.2% (active)"}
{"smiles": "COc1ccc(OC)c(NC(=O)CSC2=Nc3ccccc3C3=NC(CC(=O)NCc4ccc(F)cc4)C(=O)N23)c1", "note": "(stereo not drawn)", "activity change, negative = inhibition": "-11.9%"}
{"smiles": "CCC1=Nc2cc(C(=O)NCCCN3CCOCC3)ccc2Sc2ccc(Br)cc21", "activity change, negative = inhibition": "-16.7%"}
{"smiles": "CCOC(=O)c1c(S(=O)(=O)NCC(=O)Nc2ccc(Cl)c(C(F)(F)F)c2)c(C)n(C)c1C", "activity change, negative = inhibition": "-8.26%"}
{"smiles": "O=C1Cc2cc(S(=O)(=O)Nc3ccc(OC(F)(F)F)cc3)cc3c2N1CCC3", "activity change, negative = inhibition": "-19.8%"}
{"smiles": "CCn1c(CSc2nc(C)cc(C)n2)nnc1SCC(N)=O", "activity change, negative = inhibition": "13.9%"}
{"smiles": "COc1cc(/C=C2/C(=O)NN(c3ccc(F)cc3)C2=O)cc([N+](=O)[O-])c1O", "activity change, negative = inhibition": "-12.2%"}
{"smiles": "CCN1CCN(C(c2ccc(C)cc2)c2c(O)cc(C)n(Cc3ccco3)c2=O)CC1", "note": "(stereo not drawn)", "activity change, negative = inhibition": "-15.2%"}
{"smiles": "COc1ccc(-c2[nH]ncc2/C=N/NC(=O)c2cc(Br)ccc2O)c(OC)c1", "activity change, negative = inhibition": "-30%"}
{"smiles": "O=C(OCc1ccccc1)c1ccc(O)cc1", "activity change, negative = inhibition": "3.77%"}
{"smiles": "CCC(CC)C(=O)N1CCN(c2cccc(C)c2C)CC1", "activity change, negative = inhibition": "-5.41%"}
{"smiles": "Cc1ccccc1-n1nnc2c(=O)oc3ccccc3c21", "activity change, negative = inhibition": "-91.4% (active)"}
{"smiles": "Cc1cccc(N2CCN(C(=O)C3CCN(S(=O)(=O)c4cnc[nH]4)CC3)CC2)c1C", "activity change, negative = inhibition": "-5.38%"}
{"smiles": "COc1cccc(/C=C2\\SC(=S)N(CCCC(=O)N3CCOCC3)C2=O)c1", "activity change, negative = inhibition": "9.2%"}
{"smiles": "CC(C)Cn1c(=O)c2ccccc2n2c(-c3cccc(Cl)c3)nnc12", "activity change, negative = inhibition": "-13.9%"}
{"smiles": "COc1ccc(CNC(=O)CSCc2nc(-c3ccccc3F)oc2C)cc1", "activity change, negative = inhibition": "-25.8%"}
{"smiles": "CC1CCN(S(=O)(=O)c2ccc3c(ccn3CCC(=O)NCc3ccc(N(C)C)cc3)c2)CC1", "activity change, negative = inhibition": "-7.88%"}
{"smiles": "CCOC(=O)c1[nH]c(C)c(CCC(=O)N2CCN(c3ccccc3)CC2)c1C", "activity change, negative = inhibition": "-8.52%"}
{"smiles": "FC(F)(F)c1cccc(N/N=C/c2ccccc2)c1", "activity change, negative = inhibition": "6.38%"}
{"smiles": "O=C(Nc1nc2c(s1)CCCC2)c1ccccc1F", "activity change, negative = inhibition": "-33.1%"}
{"smiles": "Cc1cc(C)cc(NC(=O)CSc2nc3nccnc3c(=O)n2CCc2c[nH]c3ccccc23)c1", "activity change, negative = inhibition": "4.86%"}
{"smiles": "N#CCSc1nc2c(c(=O)n1Cc1ccccc1)C1(CCCC1)Cc1ccccc1-2", "activity change, negative = inhibition": "-9.93%"}
{"smiles": "CC1(C)OC[C@@H](COC(=O)CCc2ccc(OC[C@@H](O)CNCCNC(=O)N3CCOCC3)cc2)O1", "activity change, negative = inhibition": "-4.26%"}
{"smiles": "Cc1ccnc(SCC(N)=O)n1", "activity change, negative = inhibition": "-83.8% (active)"}
{"smiles": "Cc1cccc(NC(=O)Nc2ccc3c(c2)OCO3)n1", "activity change, negative = inhibition": "6.53%"}
{"smiles": "O=C(COC(=O)c1ccccn1)NNC(=O)c1ccc(Br)cc1", "activity change, negative = inhibition": "-5.4%"}
{"smiles": "CCOCC(=O)NCc1ccc2c(c1)cc(C)n2C", "activity change, negative = inhibition": "-74.1% (active)"}
{"smiles": "CC(=O)c1ccc(NC(=O)CSc2c(C(C)C)cnc3c2c(=O)n(C)c(=O)n3C)cc1", "activity change, negative = inhibition": "3.09%"}
{"smiles": "O=C(CN1CCSc2ccccc21)N1CCN(c2ccccc2)CC1", "activity change, negative = inhibition": "-6.69%"}
{"smiles": "O=c1oc2ccccc2cc1-c1csc(Nc2ccc(O)cc2)n1", "activity change, negative = inhibition": "-97% (active)"}
{"smiles": "Cc1ccc(C)c(N2CCN(C(=O)Cn3nc(C)c4sc5ccccc5c4c3=O)CC2)c1", "activity change, negative = inhibition": "-3.69%"}
{"smiles": "OCc1ccc(-c2ccccc2)c(-c2ccccc2)c1", "activity change, negative = inhibition": "-64.5% (active)"}
{"smiles": "COc1ccc2c(CNCCc3ccccc3C)c(C(=O)O)n(Cc3ccccc3C)c2c1", "activity change, negative = inhibition": "-12.7%"}
{"smiles": "COC(=O)c1c(C)c(C)nc(N)c1C#N", "activity change, negative = inhibition": "9.32%"}
{"smiles": "Cc1ccc(CNC(=O)CCC(=O)N2Cc3ccccc3Oc3ncccc32)cc1", "activity change, negative = inhibition": "0.223%"}
{"smiles": "CCC(CC)NC(=O)/C=C/c1cccc([N+](=O)[O-])c1", "activity change, negative = inhibition": "5.58%"}
{"smiles": "CCCc1cc(=O)n2[nH]c(NCc3ccc(CC)cc3)nc2n1", "activity change, negative = inhibition": "-11.6%"}
{"smiles": "CCCC(=O)O[C@]1(C(=O)COC(=O)CC)CC[C@@H]2[C@@H]3CCC4=CC(=O)CC[C@]4(C)[C@H]3[C@@H](O)C[C@@]21C", "activity change, negative = inhibition": "-16.1%"}
{"smiles": "O=C(NCC(c1ccc(Cl)cc1)N1CCOCC1)c1ccccc1F", "note": "(stereo not drawn)", "activity change, negative = inhibition": "-0.553%"}
